# Assay results reported in PubChem BioAssay AID488857 (Sanford-Burnham Center for Chemical Genomics, 2010).
# The whole screen tested about 1,400 compounds, of which about 560 (40%) were called active.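 How the source made its calls: active means mean inhibition over duplicate tests at 10 µM above 50%; inactive means the rest.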 The set was probably picked from earlier hits. The list shows a part of the results.
# Experiment: ASC/caspase-1 reporter retest in S. cerevisiae at one dose, specificity check for NALP1 project (AID 488857)
# Conditions: S. cerevisiae ASC/Caspase-1, beta-galactosidase luminescence, 24 h; at 10 µM; stronger effect = higher value
row,SMILES,inhibition
1,Cc1cc(C)cc(-n2nnc(C(=O)NCc3ccccc3)c2N)c1,53.6% (active)
2,COc1ccc(C2=C/C(=C/c3cccnc3)C(=O)O2)cc1OC,28.8% (inactive)
3,CC(OC(=O)CC(NC(=O)c1ccccc1Cl)c1ccccc1)C(=O)Nc1cccc(Cl)c1Cl (centres undefined),34.5% (inactive)
4,c1ccc(-c2c(-c3ccccc3)n(Cc3ccco3)c3ncnc(NCCCn4ccnc4)c23)cc1,46.7% (inactive)
5,Cn1nc(-c2ccc(Cl)cc2)nc2c(=O)n(C)c(=O)nc1-2,97.8% (active)
6,CC1=NN(c2ccc(C)cc2C)C(=O)C1C(c1cccc(O)c1)C1C(=O)N(c2ccc(C)cc2C)N=C1C (centres undefined),43.8% (inactive)
7,C/C(=N\NC(=O)Cc1csc(N2CCOCC2)n1)c1ccccc1,29.2% (inactive)
8,CC(C)c1nc2sc3c(=O)[nH]c(=S)[nH]c3c2c2c1CCC2,32% (inactive)
9,CCC(=O)c1ccc(OCC(O)CN2CCN(c3cccc(C(F)(F)F)c3)CC2)cc1 (centres undefined),65.7% (active)
10,CCOC(=O)C1CCN(C(=O)c2cc3cc4cc(OC)ccc4nc3o2)CC1,52% (active)
11,O=c1c(O)c(-c2cccs2)oc2ccccc12,91% (active)
12,C=CCNC(=O)/C(C#N)=C/c1c(C)nn(-c2ccccc2)c1Cl,69.8% (active)
13,COc1ccc(Nc2cc(C)c3ccc(O)cc3n2)cc1,98.1% (active)
14,CCN1CCN(c2cc(C(C)C)nc3c(-c4ccccc4)c(C)nn23)CC1,52.5% (active)
15,Cn1c(=O)c([N+](=O)[O-])c(-n2cnc3ccccc32)c2ccccc21,14.3% (inactive)
16,Clc1ccc(OCCCNCc2ccccc2)c2ccccc12,53.2% (active)
17,CCOC(=O)c1ccccc1NC(=O)COc1cc(=O)n(CC)c2ccccc12,33.4% (inactive)
18,CNc1ccccc(-c2ccc3ccccc3n2)c1=O,39.4% (inactive)
19,COc1ccccc1OCCN1CSC(=S)N(C)C1,54.5% (active)
20,CCc1cccc2c(C(=O)COC(=O)c3ccc([N+](=O)[O-])s3)c[nH]c12,95.7% (active)
21,Cc1[nH]n(-c2ccccc2)c(=O)c1C(C[N+](=O)[O-])c1ccc(Br)cc1 (centres undefined),79% (active)
22,O=C(O)CC(Cn1cnnn1)c1ccccc1 (centres undefined),29.3% (inactive)
23,Cn1cnc([N+](=O)[O-])c1S(=O)(=O)c1ccc(Cl)cc1,13.2% (inactive)
24,Cc1ccc(/C(N)=N/OC(=O)c2ccc3c(c2)OCO3)cc1,86.8% (active)
25,COc1ccccc1N1CCN(CCCCCCOc2ccc(F)cc2)CC1,49.6% (inactive)

row,SMILES,inhibition
1,N#Cc1ccc(NC(=O)Nc2ccc(Cl)cc2)cc1,96.4% (active)
2,O=C(CCSCc1cccc(Cl)c1)NCCc1ccccc1,64.2% (active)
3,CCC(C)c1ccccc1NC(=O)CN1CCN(C/C=C/c2ccccc2)CC1 (centres undefined),55% (active)
4,CCN(C(=O)COC(=O)c1cccnc1Nc1cccc(C(F)(F)F)c1)C1CCS(=O)(=O)C1 (centres undefined),29.9% (inactive)
5,COc1ccc(-c2noc(CCC(=O)N3CCC(C)CC3)n2)cc1,47.6% (inactive)
6,COC(=O)COc1ccc(S(=O)(=O)NCCC2=CCCCC2)cc1Cl,40.1% (inactive)
7,COc1ccc(C(=O)/C=C/Nc2ccc([N+](=O)[O-])cc2C)c(OC)c1,28.5% (inactive)
8,CCN(CC)S(=O)(=O)c1ccc2[nH]c(=O)cc(C(=O)Nc3ccc(C)c(S(=O)(=O)N(CC)CC)c3)c2c1,25.1% (inactive)
9,Cc1ccc(NC(=O)/C=C\C(=O)NCC(=O)O)cc1C,39% (inactive)
10,COc1ccccc1OCC(=O)NCCSCc1cccc(Cl)c1,61.4% (active)
11,COc1cc(/C=C2/CCc3ccccc3C2=O)cc(OC)c1OC,69.8% (active)
12,CCN(CC)S(=O)(=O)c1ccc2oc(C(=O)NC3CCCc4ccccc43)c(C)c2c1 (centres undefined),23.3% (inactive)
13,COC(=O)C(Cc1ccccc1)NC(=O)COc1ccc(C(C)(C)C)cc1 (centres undefined),34.1% (inactive)
14,C/C(=N\NC(=O)Nc1ccccc1)c1ccccc1,41.4% (inactive)
15,COc1ccc(CNc2nc(C)c([N+](=O)[O-])c(C)c2C#N)cc1,45.5% (inactive)
16,CCOP(=O)(C1=C(O)C(=O)C(C(C)(C)C)=CC1=O)c1ccccc1 (centres undefined),38.8% (inactive)
17,O=C(NC1CCCC1)c1ccc(CN2CCOCC2)cc1,45.1% (inactive)
18,COCCN=C1Sc2nc3ccc(C)cc3cc2CN1Cc1ccco1,57.1% (active)
19,O=[N+]([O-])c1ccc2nc(-c3ccccn3)[nH]c2c1,70% (active)
20,Cn1c(SCC(=O)NC(c2ccccc2)c2ccccc2)nnc1-c1cccs1,35.6% (inactive)
21,Nc1c(Cl)ncnc1N/N=C/c1ccccn1,85.2% (active)
22,O=[N+]([O-])c1ccc(OCC(O)CN2CCN(c3ccccc3F)CC2)cc1 (centres undefined),51.8% (active)
23,CCCOc1ccccc1NC(=O)/C=C/C(N)=O,58% (active)
24,C=C(C(=O)c1ccccc1)C(C)C(=C)C(=O)c1ccccc1,59.5% (active)
25,C/C(=N/N=C1\SCC(=O)N1c1ccccc1)c1ccc(C)cc1,39.4% (inactive)

row,SMILES,inhibition
1,Cc1cc(Cl)c(OCCCN2CCCCC2)c(Br)c1,24.1% (inactive)
2,COc1ccc2[nH]c3c(C)c4ccncc4c(C)c3c2c1,98.8% (active)
3,CCCOc1ccc(C(=O)c2nc3c(n2O)CCCCC3)cc1,52% (active)
4,CC(C)CN=Cc1c(O)c([N+](=O)[O-])cc2oc3c(c12)CCCC3,28.2% (inactive)
5,CC(=O)OCC(=O)[C@H]1CC[C@H]2[C@@H]3CC=C4C[C@@H](O)CC[C@]4(C)[C@H]3CC[C@]12C,32.5% (inactive)
6,CC(C)(C)OC(=O)NCCCCCc1nnc(SCc2ccccc2)o1,71.4% (active)
7,COc1ccc(CNCCC(c2ccc(F)cc2)c2ccc(OC)cc2)cc1 (centres undefined),61.4% (active)
8,Cc1cc(/C=C2/SC(=S)N(c3ccc([N+](=O)[O-])cc3)C2=O)c(C)n1-c1cccnc1,37.3% (inactive)
9,O=C(Nc1ccc2nc3n(c(=O)c2c1)CCCC3)c1cc([N+](=O)[O-])ccc1F,79.8% (active)
10,CC(C)(C)c1cc2cccnc2n1Cc1cccc(Cl)c1,52.5% (active)
11,Cc1cc(C(C)(C)C)cc(C)c1S(=O)(=O)N1CC(=O)Nc2ccccc21,50.1% (active)
12,COc1ccccc1C/C(N)=N/OC(=O)c1cccc([N+](=O)[O-])c1C,41.5% (inactive)
13,N#CC1=C(N)Oc2n[nH]c(-c3cccs3)c2C1C1CCCCC1 (centres undefined),46.4% (inactive)
14,CCSc1nnc(-c2cnn(-c3ccccc3)c2-n2cccc2)n1C,34.5% (inactive)
15,Cn1nc(NC(=O)C(C)(C)C)c2c(F)cccc21,23.4% (inactive)
16,O=C(Nc1ccon1)c1cc2ccccc2oc1=O,30.9% (inactive)
17,c1ccc2sc(Sc3ncnc4sccc34)nc2c1,44.6% (inactive)
18,Cc1oc(C(=O)O)cc1COc1ccc2c3c(c(=O)oc2c1)CCC3,46.1% (inactive)
19,Cc1ccc(Sc2nnc(Cc3ccccc3)c3ccccc23)cc1,48.1% (inactive)
20,CC(=O)Nc1cccc(OCCCNC(=O)C2CCC2)c1,39.1% (inactive)
21,Fc1ccc(NC(=S)N2CCSC2c2cccs2)cc1 (centres undefined),25.8% (inactive)
22,O=C1C2C(C(=O)N1/N=C/c1ccc([N+](=O)[O-])o1)C1C=CC2C12CC2 (centres undefined),38.2% (inactive)
23,O=C(O)c1ccc2c(c1)N(Cc1cccc(F)c1)C(=O)CS2,19.6% (inactive)
24,COc1ccc(CN2CC(C(=O)NCCN3CCN(c4ccccc4F)CC3)CC2=O)cc1 (centres undefined),29.6% (inactive)
25,CSc1ccc(C(=O)C2CCCN(C(=O)c3ccc4c(c3)no[n+]4[O-])C2)cc1 (centres undefined),19.9% (inactive)

row,SMILES,inhibition
1,CN1CCN(C(=S)Nc2ccc(Cl)c(Cl)c2)CC1,31.7% (inactive)
2,Cc1ccc(C(=O)CCC(=O)O)cc1,26.7% (inactive)
3,Cc1ccc2nc(-c3ccc(NC(=O)CN(c4ccccc4C)S(C)(=O)=O)cc3)sc2c1,44.1% (inactive)
4,Cc1nc2ccc(NC(=O)c3cc([N+](=O)[O-])cc([N+](=O)[O-])c3Cl)cc2s1,42.2% (inactive)
5,O=C1/C(=C/c2ccccc2)CCCc2ccccc21,72.1% (active)
6,O=C(NCCN1C(=O)S/C(=C\c2cccnc2)C1=O)c1cccc(OC(F)F)c1,45.1% (inactive)
7,Cc1ccc(Cl)cc1N1CCN(S(C)(=O)=O)CC1,33.1% (inactive)
8,Cc1oc(-c2ccccc2Cl)nc1CSc1nc2c(c(=O)[nH]1)CCC2,21.4% (inactive)
9,CC(C)CC(=O)N1CCN(S(=O)(=O)c2ccccc2)CC1,35.2% (inactive)
10,Oc1c(CN2CCCCC2)cc(Br)c2cccnc12,49% (inactive)
11,O=C(O)c1ccc(S(=O)(=O)/N=C2\C=C(Nc3ccccc3F)C(=O)c3ccccc32)cc1,100% (active)
12,O=C(Nc1ccccc1)Nc1ccc(Br)cc1F,73.9% (active)
13,COc1ccccc1NC(=O)CCN1CCN(Cc2ccccc2)CC1,45.7% (inactive)
14,CC(C)c1nc(SCC(=O)Nc2ccc3c(c2)OCCO3)n[nH]1,24.2% (inactive)
15,CCOc1ccc2nc(SC3CC(=O)N(c4cccc(OC)c4)C3=O)sc2c1 (centres undefined),85% (active)
16,C=CCNC(=S)N/N=C(\C)c1ccccn1,90.2% (active)
17,COc1ccc(N2C(=O)C(Cl)=C(Nc3c(C)n(C)n(-c4ccccc4)c3=O)C2=O)cc1,29.6% (inactive)
18,COc1ccccc1OCC(=O)NCCSCc1ccccc1Cl,65.5% (active)
19,O=C1CN(c2nnnn2-c2ccccc2)CCN1,40.9% (inactive)
20,COc1ccc(CCNCc2ccc(OCc3ccccc3)cc2)cc1,80.8% (active)
21,Cc1cc(N/N=C/c2ccc(Cl)cc2)nc(NCc2ccccc2)n1,78.7% (active)
22,C=CCc1ccc(OCCCOc2ccc(C)cc2OC)c(OC)c1,31.8% (inactive)
23,CSC1=N/C(=C\c2cccnc2)C(=O)N1c1ccccc1,37.9% (inactive)
24,COc1cccc(-c2nn(C)c3sc(C(=O)N4CCOCC4)cc23)c1,51.4% (active)
